Screening results from PubChem BioAssay.
A selection: hits, their analogues and other compounds. The true share with any hit is near 2.8%.
GLP-1R agonist: qHTS of GLP-1 Receptor Agonists | Glucagon-like peptide 1 receptor (Homo sapiens), P43220 | HEK293 GLP-1R CRE-luciferase, luminescence, 4-6 h; cells express a hypersensitive GLP-1R form | Potency, µM (highest dose often 45.6 µM), for the others: at the highest dose activation, hits mostly activators | 380,000 tested, 0.007% active | AID 624172, 2012; note: potency is the fitted concentration of half-maximal effect; % of control where 0% means no effect
KCNH2 3.1 inh: qHTS for Inhibitors of KCHN2 3.1: Mutant qHTS; Potassium voltage-gated channel subfamily H member 2, brain isoform KCNH2 3.1 (human); U2OS KCNH2 3.1, thallium flux FluxOr; stronger effect = lower value; activity change, % (tested at about 1.8 µM); 340,000 tested, 0.95% active;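 active = maximum activity change below -70%; inconclusive = maximum activity change from -70% to -50%; inactive = maximum activity change above -50%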;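 note: thallium influx rate constant from kinetic fluorescence after stimulation buffer; % is set by controls: 0 for no effect and ±100 for the full control effect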
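Normalized rate constant (relative to positive and negative DMSO controls) derived from a 2 min kinetic fluorescence read after stimulation; U2OS cells expressing the 3.1 isoform via virus at 1.77 x 10^8 /mL.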
GLS inhibitor: qHTS for Inhibitors of Glutaminase (GLS); 410,000 tested, 0.21% active; Potency, µM (series often up to 45.5 µM), without a hit: top-dose activity change, negative = inhibition, usual class: inhibitors; Glutaminase kidney isoform, mitochondrial (Homo sapiens), O94925; GLS enzymatic activity, qHTS titration; note: potency is the fitted concentration of half-maximal effect; % is set by controls: 0 for no effect and ±100 for the full control effect
Target sequence (O94925 whole entry, looked up, canonical isoform): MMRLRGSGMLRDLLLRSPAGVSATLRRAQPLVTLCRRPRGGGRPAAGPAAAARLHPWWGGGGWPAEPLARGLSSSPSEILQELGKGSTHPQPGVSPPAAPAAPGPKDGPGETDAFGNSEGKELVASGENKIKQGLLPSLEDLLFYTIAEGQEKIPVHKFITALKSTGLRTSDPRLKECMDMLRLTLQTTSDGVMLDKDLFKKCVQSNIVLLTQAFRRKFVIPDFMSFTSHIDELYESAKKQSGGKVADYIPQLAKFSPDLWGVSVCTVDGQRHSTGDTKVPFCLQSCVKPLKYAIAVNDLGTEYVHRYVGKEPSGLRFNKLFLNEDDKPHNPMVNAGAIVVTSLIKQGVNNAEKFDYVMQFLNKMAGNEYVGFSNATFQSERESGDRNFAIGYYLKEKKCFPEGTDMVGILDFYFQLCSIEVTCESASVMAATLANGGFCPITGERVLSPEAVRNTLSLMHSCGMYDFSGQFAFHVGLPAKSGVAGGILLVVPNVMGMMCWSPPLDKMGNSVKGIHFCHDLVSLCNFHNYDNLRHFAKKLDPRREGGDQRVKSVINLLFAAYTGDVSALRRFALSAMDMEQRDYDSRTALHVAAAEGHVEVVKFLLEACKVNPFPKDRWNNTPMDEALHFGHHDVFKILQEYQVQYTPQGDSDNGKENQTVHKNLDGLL
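Enzyme dispensed in phosphate buffer (45 mM, pH 8.2, 0.02% Tween-20), compounds pinned in, then 1 mM L-glutamine solution and the glutamate oxidase–HRP–Amplex Red mix added; fluorescence read immediately and again after 30 min at room temperature.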
KCNH2 WT inh: qHTS for Inhibitors of KCHN2 3.1: Wildtype qHTS; Voltage-gated inwardly rectifying potassium channel KCNH2 (Homo sapiens), Q12809; 340,000 tested, 0.37% active; U2OS, BacMam KCNH2, thallium flux FluxOr; stronger effect = lower value; activity change, % at 1.84 µM;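 active = maximum activity change below -70%; inconclusive = maximum activity change between -70% and -50%; inactive = maximum activity change above -50%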; note: % is set by controls: 0 for no effect and ±100 for the full control effect
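U2OS cells were transduced with wild-type KCNH2 virus (2.03 x 10^8 / mL) for 4 h at room temperature, then cultured overnight at 37 C. Thallium flux was read with FluxOr dye. Rate constants were normalized to DMSO controls.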
HEK293 tox: qHTS of GLP-1 Receptor Inverse Agonists: Cytotox Screen; HEK293 cAMP-luciferase reporter cells, luminescence, 24 h; Potency, µM (highest dose often 38.3 µM), without a hit: top-dose activity change, negative = inhibition, most hits filed as inhibitors; 410,000 tested, 0.13% active;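 note: loss of luciferase light is scored as toxicity; potency is the fitted concentration of half-maximal effect; % is set by controls: 0 for no effect and ±100 for the full control effect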
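Compound-treated cells are incubated 24 hr at 37 deg C under 5% CO2 after a 12 hour attachment period, then luciferase detection reagent is added and luminescence is measured following 12 min at room temperature; lowered signal indicates toxicity.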
GLP-1R inv ag: qHTS of GLP-1 Receptor Inverse Agonists (Inhibition Mode) | HEK293 GLP-1R CRE-luciferase, luminescence, 24 h; GLP-1R form is constitutively active | 410,000 tested, 1.6% active | Potency, µM (titrated, usually from 38.3 µM), inactives show top-dose activity change, negative = inhibition, hits mostly inhibitors | AID 624417, 2012 | Glucagon-like peptide 1 receptor (Homo sapiens), P43220; note: potency is the fitted concentration of half-maximal effect; % is set by controls: 0 for no effect and ±100 for the full control effect; nearly all actives have a fitted effect of over 55% in size
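Seeding at 200 cells/uL, 12 h culture, 24 hr compound treatment, then luciferase reagent and a luminescence read; cells are HEK293 stably expressing a constitutively active GLP-1R plus cAMP-responsive luciferase.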
Starred values were filed as active, the others as inactive; ? = inconclusive; / = no result given. Unless noted, calls come from the whole dose curve; as a rule, active = well fitted curve in the direction sought with a large enough effect; inconclusive = small, poorly fitted or top-dose-only effect, or another doubt; inactive = no such curve, though single readings can be large; an effect the other way counts as inactive or inconclusive.

SMILES | GLP-1R agonist | KCNH2 3.1 inh | GLS inhibitor | KCNH2 WT inh | HEK293 tox | GLP-1R inv ag
NC(=O)c1ccccc1[N+](=O)[O-] | -3% | -5 | -13% | 4 | 2% | 4%
C(#Cc1ccc(C#CCN2CCCC2)cc1)CN1CCCC1 | 6% | -1 | -7% | -2 | ? | 3.5µM*
C[C@H](NC(=O)c1nc[nH]c1C(=O)NC(c1ccccc1)c1ccccc1)C(=O)OC(C)(C)C | 2% | 8 | 0% | 2 | 0% | 5.6µM*
COc1ccc(CNC(=O)CN2C(=O)CC(c3ccc(C)c(C)c3)=Nc3ccccc32)cc1 | / | / | -2% | / | -2% | 7%
CCNC(=O)C1CCCN(Cc2ccc(OCc3ccccc3)cc2)CC1 (configuration not stated) | -3% | / | -1% | / | 1% | -33%
COc1ccc(Cl)cc1NC(=O)CSc1nc(=O)n(CCN(C)C)c2c1CCCC2 | -1% | -11 | 11% | 34 | 0% | 11µM*
O=C(Cn1ncn2c(cc3sccc32)c1=O)NC1CCCC1 | -7% | -77* | -1% | 18 | 6% | 5%
O=C(Nc1cccc(Cl)c1)Nc1nnc([C@H]2C[C@H](O)[C@@H](CO)O2)s1 | -3% | / | 9% | / | 3% | 21%
CCCCN(C(=O)COC(=O)CSc1cc(C)c2ccccc2n1)c1c(N)n(CCC)c(=O)[nH]c1=O | -2% | -16 | -2% | -25 | 6% | 27%
O=C(CCCSc1nnc(-c2cccs2)n1CC1CCCO1)c1ccccc1 (configuration not stated) | 0% | 1 | -20% | 2 | -15% | 7.9µM*
Cc1ccc(C(=O)N2CCN(c3cccc(Cl)c3)CC2)cc1-n1c(C)nc2cccnc21 | / | / | 3% | / | -7% | 0%
COc1ccc(CCNC(=O)CCc2c(C)nc3c4c(C)cc(C)nc4nn3c2C)cc1OC | / | / | -8% | / | 1% | 6%
COc1cc(/C=C/C(=O)OCC(=O)Nc2cc(C)c(C)cc2[N+](=O)[O-])ccc1O | 0% | -5 | 6% | 5 | 6% | 0%
C/C=C(\C)C(=O)OC1CC(C)(C)C[C@H]2C3=CC[C@@H]4[C@@]5(C)CCC(O[C@@H]6O[C@@H](C(=O)O)[C@@H](O)C(O[C@@H]7OC[C@H](O)[C@@H](O)[C@@H]7O[C@@H]7OC(CO)C(O)[C@@H](O)[C@@H]7O)C6O[C@@H]6OC(CO)C(O)C(O)C6O)[C@@](C)(CO)[C@@H]5CC[C@]4(C)[C@]3(C)CC(O)[C@@]12CO (some centres not stated) | -8% | 10 | 13µM* | 24 | -6% | -5%
COc1ccc(CCNc2ncnc3c2c(-c2ccccc2)cn3-c2ccc(F)cc2)cc1OC | / | / | 8% | / | -5% | ?
CN1CCN(c2ccc(NC(=S)NC(=O)c3cccc4ccccc34)cc2)CC1 | 8% | -79* | 18% | 17 | ? | 10%
CCN1CCN(c2ncc3c(n2)CCN(Cc2ccc(C)s2)C3)CC1 | / | / | 7% | / | -2% | ?
Cc1ccc(-c2nc(-c3ccccn3)no2)cc1 | -28% | -1 | 3% | 2 | -18% | 0.89µM*
COc1ccc(-n2ccnc2SCC(=O)Nc2cccc(OC)c2)cc1 | / | / | -2% | / | -19% | ?
